In PubChem BioAssay (NCATS):
Records with an inconclusive call do not appear. Active and inactive are the calls of the source. Calls follow the shape of the dose curve; as a rule, active = well fitted inhibition curve with a large enough effect; inconclusive = small, poorly fitted or top-dose-only effect; inactive = no such curve, though single readings can be large or run the other way.

Assay: qHTS Screen of the MIPE 4.0 Collection Against Ewings Sarcoma (RDES) (AID 1259252); also: nearly all actives have a fitted effect of over 35% in size;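 as to viability (percent of control): 100% = DMSO-treated cells and 0% = medium-only wells without cells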
Details: RD-ES Ewing sarcoma viability, CellTiter-Glo, 48 h; series mostly up to 45.8 µM; viability (percent of control): at the top concentration
Description: There is a large unmet medical need for treatments for Ewing sarcoma, a pediatric sarcoma. We sought to identify compounds that inhibited Ewing sarcoma cells in vitro with the goal to then test promising drugs in two drug combinations in vitro to look for synergistic drug combinations. Promising combinations would then proceed to additional validation, including in vivo testing.
Using the NCATS developed oncology compound library called the Mechanism of Interrogation Plate (MIPE), four Ewing sarcoma cell lines were evaluated (TC32, TC71, RDES, EW8). Compounds, in a 12-point titration series, were incubated with cells for 48 hours and the read out was cell viability (CellTiter-Glo from Promega). These initial experiments were used to select appropriate concentrations of each single agent for subsequent two-drug matrix combinations such that the concentrations in the matrices would span both activity and non-activity.
Cells, in the log phase of growth, were seeded in 5 uL of RPMI plus 5% FBS, […] L-glutamine, 100 U/ml penicillin and 100 ug/ml streptomycin into 1536-well solid-bottom white tissue culture treated Greiner Bio One Plates (789173-F) using a MultiDrop Combi (Thermofisher Scientific) dispenser and a small sterile cassette. One column was media alone to be used as a :"no cells" control. The plates were then covered with sterilized stainless steel gasketed lids from Kalypsys. After allowing cells to attach for 4 hours, 23 nL of test compound or control (negative control DMSO and positive control 9.2 uM Bortezomib-final) were added from a 1536-well polypropylene compound source plate to each well using a 1536 head pin tool from Kalypsys. Cells were then incubated for 48 hours at 37C, 95% relative humidity and 5% CO2. After 48 hours, plates were removed from the incubator and 3 uL of CellTiter-Glo (Promega) was added using an Aurora Flying Reagent Dispenser Bioraptor. Plates were incubated at room temperature for 10 minutes prior to reading the luminescence on the Viewlux (PerkinElmer). The relative luciferase units are used to calculate the percent activity using the activity of DMSO in the cells and no cells columns for normalization of no inhibition and full inhibition respectively.
Potency is read from the fitted curve at half-maximal effect.

| Structure (SMILES) | viability (percent of control) | Potency |
| --- | --- | --- |
| O=C(O)C(=O)c1cn(Cc2ccccc2)c2ccc(-c3ccc(OC(F)(F)F)cc3)cc12 | 99.3% (inactive) |  |
| O=c1[nH]c2ccccc2n1CCCN1CCC(n2c(=O)[nH]c3cc(Cl)ccc32)CC1 | 122% (inactive) |  |
| C[C@@H]1[C@@H](C(=O)C[C@H]2O[C@@H]3O[C@]4(C)CC[C@@H]5[C@H](C)CC[C@@H]([C@H]2C)[C@@]35OO4)O[C@@H]2O[C@]3(C)CC[C@H]4[C@H](C)CC[C@@H]1[C@@]24OO3 |  | 3.72 µM (active) |
| N[C@@H](Cc1ccc(N(CCCl)CCCl)cc1)C(=O)O |  | 5.26 µM (active) |
| Cc1sc2c(c1C)C(c1ccc(Cl)cc1)=N[C@@H](CC(=O)OC(C)(C)C)c1nnc(C)n1-2 |  | 1.48 µM (active) |
| CC(O)(CS(=O)(=O)c1ccc(F)cc1)C(=O)Nc1ccc(C#N)c(C(F)(F)F)c1 (stereo not drawn) |  | 0.59 µM (active) |
| C#CCN(C)[C@H](C)Cc1ccccc1 | 105% (inactive) |  |
| C[C@@H]1[C@@H](CC(C[C@H]2O[C@@H]3O[C@]4(C)CC[C@@H]5[C@H](C)CC[C@@H]([C@H]2C)[C@@]35OO4)C[S+](=O)([O-])c2ccc(COC(=O)N(C)C)cc2)O[C@@H]2O[C@]3(C)CC[C@H]4[C@H](C)CC[C@@H]1[C@@]24OO3 (stereo partly drawn) |  | 0.418 µM (active) |
| COC[C@@H](NC(C)=O)C(=O)NCc1ccccc1 | 108% (inactive) |  |
| Cc1cccc(C)c1NC(=O)CN1CCCC1=O | 119% (inactive) |  |
| CCCC(C)(COC(N)=O)COC(=O)NC(C)C (stereo not drawn) | 126% (inactive) |  |
| C[C@@H]1O[C@@H](O[C@H]2C[C@@H](O)[C@]3(CO)[C@H]4[C@H](O)C[C@]5(C)[C@@H](C6=CC(=O)OC6)CC[C@]5(O)[C@@H]4CC[C@]3(O)C2)[C@H](O)[C@H](O)[C@H]1O |  | 0.0833 µM (active) |
| CC1=C2C[C@@H]3[C@@H](CC=C4C[C@@H](O)CC[C@@]43C)[C@@H]2CC[C@]12O[C@H]1C[C@H](C)CN[C@H]1[C@H]2C | 111% (inactive) |  |
| CNCC(O)c1ccc(O)cc1 (stereo not drawn) | 109% (inactive) |  |
| CN(C)CCc1ccc(O)cc1 | 103% (inactive) |  |
| CNC(=O)c1ccc(N2C(=S)N(c3ccc(C#N)c(C(F)(F)F)c3)C(=O)C23CCC3)cc1F |  | 20.9 µM (active) |
| CN(C)CCN(C)CCc1ccc(Cl)c(Cl)c1 | 109% (inactive) |  |
| Cn1c(CCCC(=O)O)nc2cc(N(CCCl)CCCl)ccc21 |  | 26.4 µM (active) |
| O=C1CC[C@@]2(O)[C@H]3Cc4ccc(O)c5c4[C@@]2(CCN3CC2CC2)[C@H]1O5 | 122% (inactive) |  |
| CNC(=O)N1N=C(c2ccc(N)cc2)c2cc3c(cc2CC1C)OCO3 (stereo not drawn) |  | 9.35 µM (active) |
| COc1ccc2c(c1OC)CN1CCc3cc4c(cc3C1C2)OCO4 (stereo not drawn) |  | 14.8 µM (active) |
| C=C(C)[C@H]1Cc2c(ccc3c2O[C@@H]2COc4cc(OC)c(OC)cc4[C@@H]2C3=O)O1 |  | 2.09 µM (active) |
| COc1ccc(C(=O)c2c(C)n(CCN3CCOCC3)c3ccccc23)cc1 | 94.1% (inactive) |  |
